# Rows were chosen to be rich in hits. Some 1.8% of all compounds tested hit in one or more screens of this group.
# DENV2 CPE rescue – inhibitors of DENV2 cytopathic effect. DENV2-infected cells, cytopathic effect rescue, plate reader. CPE inhibition, % at 9.99 µM. AID 651640. 350,000 tested, 1.7% active; in the data active = CPE inhibition above about 20%, passing the limit was not always enough; inconclusive = no clear call, values can overlap the other calls; tested in BHK-21 cells;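 note: 0% = median of neutral control wells and 100% = median of positive control wells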
# PDI turbidity – inhibitors of human protein disulfide isomerase; AID 588391; PDI insulin aggregation turbidity, A650, 90 min; 350,000 tested, 0.052% active; inhibition, % at 10 µM;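 active = mean inhibition across replicates of 30% or more, whatever share of single replicates reach that level; inconclusive = mean inhibition below 30% while every single replicate reaches 30%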
# ERAP1 HTS inh – blocks human ERAP1 aminopeptidase activity | Q9NZ08 | inhibition, % at 10.7 µM | 340,000 tested, 0.15% active | recombinant ERAP1, Leu-AMC fluorescence, 60 min | AID 652197;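 active = mean replicate inhibition of at least 30%, or all replicates individually reaching that 30% level; inactive = mean below 30% and not every replicate reaching it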;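 note: 0% = neutral control wells and 100% = L-leucinethiol positive control wells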
# ERp5 inh – ERp5 (human) disulfide isomerase inhibition; Q15084; ERp5 insulin aggregation, absorbance 650 nm, 90 min; inhibition, % at 9.99 µM; 350,000 tested, 0.05% active;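 active = mean replicate inhibition above about 25%, with every replicate also reaching it, limit read from the data, passing the limit was not always enough; inconclusive = only one of those two criteria met; inactive = neither criterion met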
# AF4-AF9 inh – inhibitors of human MLL-AF4/AF9 interaction; P42568; AlphaScreen, biotin-AF4 peptide binding to FLAG-AF9; inhibition, % at 10 µM; 350,000 tested, 0.47% active; AID 651704;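 active = every replicate reaching a set inhibition limit, whatever the replicate mean, cut at about 25% in these data; inconclusive = mean inhibition reaches that limit but some replicates miss it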;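 note: 0% = plate neutral control median and 100% = total signal loss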
# Target sequence (P42568 whole entry, looked up): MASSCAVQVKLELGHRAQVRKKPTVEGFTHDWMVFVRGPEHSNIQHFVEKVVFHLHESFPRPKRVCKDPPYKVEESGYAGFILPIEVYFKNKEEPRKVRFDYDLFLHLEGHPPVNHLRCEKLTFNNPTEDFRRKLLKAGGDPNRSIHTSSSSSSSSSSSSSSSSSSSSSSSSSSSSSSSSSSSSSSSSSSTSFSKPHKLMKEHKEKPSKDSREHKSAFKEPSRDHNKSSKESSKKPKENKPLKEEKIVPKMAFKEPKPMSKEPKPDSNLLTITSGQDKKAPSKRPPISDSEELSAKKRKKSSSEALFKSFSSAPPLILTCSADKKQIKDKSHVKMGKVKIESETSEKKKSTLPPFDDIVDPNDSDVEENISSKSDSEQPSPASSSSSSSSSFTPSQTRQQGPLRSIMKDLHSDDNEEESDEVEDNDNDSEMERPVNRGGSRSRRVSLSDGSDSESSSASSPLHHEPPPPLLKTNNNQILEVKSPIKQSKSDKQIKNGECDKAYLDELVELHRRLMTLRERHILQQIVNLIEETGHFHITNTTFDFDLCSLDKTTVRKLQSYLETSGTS
# * hit, by the source's call; ? = inconclusive; nt = no result given; ! = not active in a repeat.
SMILES,DENV2 CPE rescue,PDI turbidity,ERAP1 HTS inh,ERp5 inh,AF4-AF9 inh
O=C(C[C@@H]1CC[C@@H]2[C@H](COC[C@@H](O)CN2Cc2ccc(Oc3ccccc3)cc2)O1)N1CCCCC1,23.9*,nt,0.7,-1.0,2.7
O=C(Cc1ccccn1)N1[C@H](CO)[C@H]2c3ccccc3NC[C@H]21,16.3,nt,0.9,-2.4,0.7
C[C@H]1CCCCO[C@H](CN(C)Cc2ccccc2)[C@@H](C)CN([C@@H](C)CO)C(=O)c2cc(NS(=O)(=O)c3ccc(F)cc3)ccc2O1,28.5*,nt,1.0,0.3,3.6
COCC(=O)Nc1ccc2c(c1)OC[C@H](C)N(Cc1ccccc1OC)C[C@@H](C)[C@H](OC)CN(C)C2=O,-9.0,nt,0.0,1.9,2.0
COc1cc2c(c(OC)c1OC)[C@@]1(c3ccccc3)CCCC[C@H]1[C@@H]2NC(=O)C(F)(F)F,24.0*,nt,3.4,-5.1,nt
COc1ccc2c3c([nH]c2c1)[C@@H](CO)N(S(=O)(=O)c1ccc(C)cc1)CC31CN(Cc2ccccc2)C1,2.1,nt,nt,nt,-6.4
CN1[C@@H]2c3ccc(-c4ccc(F)cc4)c(=O)n3C[C@H]1[C@H](CO)[C@H]2C(=O)N1CCCCC1,9.4,nt,0.3,-7.5,-1.8
Cc1nc2ccccc2c(=O)n1-c1ccc(NS(=O)(=O)c2ccccc2)cc1,68.2*,-3.7,1.2,3.7,-11.2
C[C@H](NC(=O)C[C@H]1CC[C@H]2[C@@H](COC[C@@H](O)CN2C(=O)Nc2ccccc2)O1)c1ccccc1,-14.4,nt,-1.7,2.6,-2.3
C[C@H](CO)N1C[C@H](C)[C@@H](CN(C)S(=O)(=O)c2ccc(Cl)cc2)Oc2c(NS(=O)(=O)c3ccc(Cl)cc3)cccc2C1=O,6.2,nt,-0.1,3.6,2.5
CCc1nnc(NC(=O)c2cc(S(=O)(=O)N3CCOCC3)ccc2N2CCCCC2)s1,9.3,0.2,55.8*,-0.2,-2.0
O=S(=O)(N[C@H]1CC[C@@H](CCn2cc(-c3cccnc3)nn2)O[C@H]1CO)c1ccccc1,27.6*,nt,-2.7,-5.1,-0.7
Cc1cc(C)c2sc(N(CCCN(C)C)C(=O)c3ccc(S(=O)(=O)N(C)Cc4ccccc4)cc3)nc2c1,17.8,15.3,2.6,14.8,5.5
Cc1cc(C(=O)Nc2cccc3c2O[C@@H](CN(C)Cc2ccc(C(=O)O)cc2)[C@@H](C)CN([C@H](C)CO)C3=O)n(C)n1,50.4*,nt,-0.7,0.9,-6.3
C[C@H]1CCCCO[C@H](CN(C)C(=O)Cc2ccccc2)[C@@H](C)CN([C@@H](C)CO)C(=O)c2cc(NC(=O)Nc3ccc4c(c3)OCO4)ccc2O1,-8.5,nt,-3.8,-1.6,4.4
CCOC(=O)c1c(NC(=O)c2ccncc2)sc(C)c1C,-2.4,0.6,0.0,-12.0,-0.6
CC(C)NC(=O)N(C)C[C@@H]1Oc2ccc(NC(=O)Nc3ccc4c(c3)OCO4)cc2C(=O)N([C@H](C)CO)C[C@H]1C,-4.5,nt,0.9,-9.0,-0.8
CNC[C@H]1Oc2c(NC(=O)c3ccncc3)cccc2C(=O)N([C@@H](C)CO)C[C@H]1C,38.5*,nt,3.7,-5.3,3.4
O=C(Nc1cccc(O)c1)c1ccc(S(=O)(=O)N2CCCCCC2)cc1,-2.8,-5.5,3.3,13.8,-18.6
CCCCC[C@@H](/C=C/C1C(=O)C=C[C@H]1C/C=C\CCCC(=O)OC)OC(C)=O (some centres not stated),25.4*,8.3,0.3,1.8,-0.9
CC(C)CC#Cc1ccc([C@H]2[C@H](CO)N3C(=O)CN(C(=O)c4ccccn4)C[C@@H]23)cc1,-6.5,nt,2.2,1.4,0.1
CO[C@H]1CN(C)C(=O)c2ccc(NS(=O)(=O)c3ccccc3)cc2OC[C@H](C)N(Cc2ccccn2)C[C@@H]1C,35.6*,nt,-1.3,8.1,1.1
C[C@@H]1CCCCO[C@H](CN(C)C(=O)Nc2ccc(C(F)(F)F)cc2)[C@@H](C)CN([C@@H](C)CO)C(=O)c2cc(NS(=O)(=O)c3ccccc3)ccc2O1,-5.9,nt,-7.1,-0.3,1.5
C[C@H]1CN([C@@H](C)CO)C(=O)Cc2cc(NS(=O)(=O)c3cccs3)ccc2O[C@@H]1CN(C)S(=O)(=O)c1ccccc1,41.0*,nt,-1.4,11.5,1.7
COc1ccc(CN(C)C[C@H]2Oc3c(NC(=O)c4nc5ccccc5s4)cccc3C(=O)N([C@H](C)CO)C[C@@H]2C)cc1,24.0*,nt,1.0,0.4,4.8
SMILES,DENV2 CPE rescue,PDI turbidity,ERAP1 HTS inh,ERp5 inh,AF4-AF9 inh
CCn1cc(C(=O)O)c(=O)c2cc(F)c(N3CCN(C)CC3)cc21,27.9*,nt,-0.6,9.1,-1.9
CN(C)Cc1cc2ccccc2c2c1COC2,-2.8,-5.3,1.2,-1.9,31.9*
C[C@@H]1CN([C@@H](C)CO)C(=O)c2cc(NC(=O)Cn3cnnn3)ccc2O[C@@H]1CN(C)S(=O)(=O)c1ccccc1,-3.4,nt,0.2,-5.4,2.1
O=C(C[C@H]1CC[C@H]2[C@@H](COC[C@@H](O)CN2Cc2cccc(C(F)(F)F)c2)O1)NCCc1ccccc1,25.6*,nt,-0.5,-23.3,-11.4
O=C(Cc1ccccn1)N[C@H]1CC[C@H](CCn2cc(-c3cccnc3)nn2)O[C@@H]1CO,58.3*,nt,-3.4,3.1,1.5
COc1ccc(S(=O)(=O)N(C)C[C@@H]2OCc3cnnn3CCCC(=O)N([C@H](C)CO)C[C@H]2C)cc1,5.2,-4.5,0.4,10.7,0.8
C[C@H](CO)N1C[C@H](C)[C@H](CN(C)Cc2ccc(C(=O)O)cc2)Oc2c(NS(=O)(=O)c3ccccc3)cccc2C1=O,50.3*,nt,-0.8,12.0,-1.6
COc1ccc(N2CCN(CCCNC(=S)Nc3c(C)cccc3C)CC2)cc1,2.1,3.1,nt,0.7,43.4*
COc1ccc(CC(=O)OCC(=O)c2ccc(OC)c(OC)c2)cc1,29.8*,-4.3,-5.0,3.9,0.9
C[C@@H]1CN([C@H](C)CO)C(=O)c2cc(NC(=O)CCCN(C)C)ccc2O[C@@H](C)CCCCO[C@H]1CN(C)S(=O)(=O)c1ccc(F)cc1,16.6,nt,0.6,-1.6,11.2
COc1ccc2c3c(n(C)c2c1)[C@H](CO)N(C)CC31CN(S(=O)(=O)c2cn(C)cn2)C1,19.6,nt,-2.2,-0.2,-2.5

# From PubChem
